These results are taken from PubChem BioAssay (NCATS).

The target of test [1] is Rap guanine nucleotide exchange factor 3 (Homo sapiens) (UniProt O95398). The experiment in a line: Confirmatory qHTS for antagonist of cAMP-regulated guanine nucleotide exchange factor 3 (EPAC1) (AID 1645880). Further: nearly all actives have a fitted effect of over 55% in size. Further: potency means the concentration at half of the fitted maximal effect. In a few lines: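 Released BODIPY-GDP fluoresces less than Rap1-bound BODIPY-GDP; the signal is followed at 480/540 nm at 5-min intervals over 30 min, after 5 min at room temperature. Reactions contain 100 nM EPAC1, 250 nM RAP1B-BODIPY-GDP and 50 uM GDP; results are normalized to ATA and DMSO.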
Sequence of Rap guanine nucleotide exchange factor 3 (Homo sapiens) (O95398 whole entry, looked up): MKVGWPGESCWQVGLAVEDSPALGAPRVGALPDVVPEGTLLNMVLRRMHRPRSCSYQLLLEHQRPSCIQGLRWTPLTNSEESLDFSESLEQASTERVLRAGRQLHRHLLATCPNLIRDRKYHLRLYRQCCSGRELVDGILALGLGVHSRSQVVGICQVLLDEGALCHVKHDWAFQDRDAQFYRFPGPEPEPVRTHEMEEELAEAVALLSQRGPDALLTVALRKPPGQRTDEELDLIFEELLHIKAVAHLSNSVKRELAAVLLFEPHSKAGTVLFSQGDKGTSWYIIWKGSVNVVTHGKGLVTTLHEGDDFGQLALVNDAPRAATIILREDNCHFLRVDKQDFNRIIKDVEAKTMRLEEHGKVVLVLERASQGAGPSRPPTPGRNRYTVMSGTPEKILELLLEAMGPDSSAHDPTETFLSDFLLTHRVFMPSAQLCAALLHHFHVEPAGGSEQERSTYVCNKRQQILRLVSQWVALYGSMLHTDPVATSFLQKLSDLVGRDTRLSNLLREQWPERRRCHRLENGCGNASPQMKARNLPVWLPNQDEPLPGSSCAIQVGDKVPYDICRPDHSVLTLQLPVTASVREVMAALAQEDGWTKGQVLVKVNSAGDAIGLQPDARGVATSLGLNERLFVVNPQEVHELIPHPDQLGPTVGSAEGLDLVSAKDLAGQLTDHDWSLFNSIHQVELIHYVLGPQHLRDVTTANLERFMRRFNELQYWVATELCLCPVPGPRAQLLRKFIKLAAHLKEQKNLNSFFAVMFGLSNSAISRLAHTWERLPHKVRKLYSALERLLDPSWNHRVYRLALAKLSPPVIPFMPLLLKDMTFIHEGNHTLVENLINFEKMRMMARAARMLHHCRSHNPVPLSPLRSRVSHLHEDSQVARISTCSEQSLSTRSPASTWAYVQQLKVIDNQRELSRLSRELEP

Test [2] has the same target. Description: Confirmatory qHTS for agonist of cAMP-regulated guanine nucleotide exchange factor 3 (EPAC1) (AID 1645881).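 Further: EPAC1 catalysed release of BODIPY-GDP from Rap1B seen as fluorescence loss; 100% = effect of cAMP agonist control; nearly all actives have a fitted effect of over 75% in size.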 For orientation: In qHTS, concentration-response curves come from the screen itself.
The target of test [3] is Rap guanine nucleotide exchange factor 4 (Homo sapiens) (UniProt Q8WZA2). Description: Confirmatory qHTS for agonist of cAMP-regulated guanine nucleotide exchange factor 4 (EPAC2) (AID 1645884).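 Further: nucleotide exchange releases bodipy-GDP from Rap1 and this lowers its fluorescence; on the % scale 0 is the no-effect control and ±100 the full control effect; nearly all actives have a fitted effect of over 65% in size.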
Sequence of Rap guanine nucleotide exchange factor 4 (Homo sapiens) (Q8WZA2 whole entry, looked up): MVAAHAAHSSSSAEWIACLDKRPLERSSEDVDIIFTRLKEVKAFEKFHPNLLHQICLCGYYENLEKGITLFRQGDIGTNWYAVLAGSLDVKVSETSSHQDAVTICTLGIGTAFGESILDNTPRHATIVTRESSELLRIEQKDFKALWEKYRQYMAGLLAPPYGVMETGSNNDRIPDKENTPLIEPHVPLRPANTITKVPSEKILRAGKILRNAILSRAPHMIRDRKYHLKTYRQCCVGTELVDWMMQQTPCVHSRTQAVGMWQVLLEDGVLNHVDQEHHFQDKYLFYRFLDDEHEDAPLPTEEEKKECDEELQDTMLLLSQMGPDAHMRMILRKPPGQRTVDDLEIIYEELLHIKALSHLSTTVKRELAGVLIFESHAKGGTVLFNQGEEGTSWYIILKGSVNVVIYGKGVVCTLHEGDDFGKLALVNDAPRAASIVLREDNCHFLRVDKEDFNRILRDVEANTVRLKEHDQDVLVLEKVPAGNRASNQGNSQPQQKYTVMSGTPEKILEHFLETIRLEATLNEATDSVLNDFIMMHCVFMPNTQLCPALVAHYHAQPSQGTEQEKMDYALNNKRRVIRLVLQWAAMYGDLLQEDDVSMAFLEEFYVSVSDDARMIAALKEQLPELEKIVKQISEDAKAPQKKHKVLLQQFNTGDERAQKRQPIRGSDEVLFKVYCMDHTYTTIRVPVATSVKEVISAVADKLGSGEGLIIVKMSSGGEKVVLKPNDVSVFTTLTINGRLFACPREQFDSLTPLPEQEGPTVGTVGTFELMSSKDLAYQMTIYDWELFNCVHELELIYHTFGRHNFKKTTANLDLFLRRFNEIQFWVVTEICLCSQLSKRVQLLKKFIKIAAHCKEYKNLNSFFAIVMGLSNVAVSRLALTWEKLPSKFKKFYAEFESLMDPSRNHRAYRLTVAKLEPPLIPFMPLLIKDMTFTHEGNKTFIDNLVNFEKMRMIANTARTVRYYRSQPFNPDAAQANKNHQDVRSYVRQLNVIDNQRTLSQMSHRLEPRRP
Test [4] shares this target. Description: Confirmatory qHTS for antagonist of cAMP-regulated guanine nucleotide exchange factor 4 (EPAC2) (AID 1645885). Further: nearly all actives have a fitted effect of over 25% in size. Further: potency means the concentration at half of the fitted maximal effect. On activity change, negative = inhibition: on the % scale 0 is the no-effect control and ±100 the full control effect.
Test [5] has as its target Rap guanine nucleotide exchange factor 3 (Homo sapiens) (UniProt O95398). The experiment in a line: Counterscreen qHTS for antagonist of cAMP-regulated guanine nucleotide exchange factor 3 (EPAC1) (AID 1645888). Further: % of control where 0% means no effect. In a few lines:
(§1)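 Rap1B-BODIPY-GDP 250 nM + GDP 50 uM; cpds 7-pt, final 9.74 nM–152 uM (activator mode) or from 7.32 nM upwards (inhibitor mode); RT; FI 480/540 nm at 5 and 30 min, then ± cAMP, reread.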

Test [6] has the same target. Description: Counterscreen qHTS for agonist of cAMP-regulated guanine nucleotide exchange factor 3 (EPAC1) (AID 1645889). Further: nearly all actives have a fitted effect of over 40% in size. Further: potency means the concentration at half of the fitted maximal effect. On activation: % of control where 0% means no effect. In a few lines:
as §1
On the technique in general: The purpose of a counterscreen is to sort out artefacts and off-target activity.

Records with an inconclusive call do not appear. A number with no mark means an inactive call. Calls of active or inactive are those of the source. The call rests on the fitted dose curve; in most records, active means well fitted curve in the direction sought with a large enough effect; inconclusive means small, poorly fitted or top-dose-only effect, or another doubt; inactive means no such curve, though single readings can be large; an effect the other way counts as inactive or inconclusive.

Regarding `Cc1ccc(-c2nc3ccc(Br)cn3c2Cc2ccccc2C(F)(F)F)cc1`, the Potency is 84.9 µM (active) in test [1] and 47.8 µM (active) in test [4]. In addition, the Potency result in test [2], in test [3], in test [5] and in test [6] was “inactive” each time.
For the molecule `CN1C(=O)/C(=C\c2ccc(N(C)C)cc2)OC1=S`, the Potency result in test [1], in test [2], in test [3], in test [4] and in test [5] was “inactive” throughout. In test [6], the Potency is 15.8 µM (active).
With `C=CCOc1ccc(/C=C2\SC(=S)N(NS(=O)(=O)c3ccc(C)cc3)C2=O)cc1`, the Potency in test [1] was 21.3 µM (active). The Potency entry in test [2], in test [3], in test [4], in test [5] and in test [6] was “inactive” each time.
In the case of `N#Cc1c(-c2ccccc2)nc(SCc2cccc(Cl)c2)[nH]c1=O`, the Potency in test [1] was 67.5 µM (active); in test [4] it was 37.9 µM (active). Moreover, the Potency entry in test [2], in test [3], in test [5] and in test [6] was “inactive” in each case.
For the molecule `CCSc1nc2ccccc2c(OCc2ccccc2Cl)c1C(=O)OC`, the Potency entry in test [1], in test [2], in test [3], in test [4], in test [5] and in test [6] was “inactive” throughout.
Turning to `O=C(O)COc1ccc(NC(=O)C(c2ccccc2)c2ccccc2)cc1`, the Potency entry in test [1], in test [2], in test [3], in test [5] and in test [6] was “inactive” throughout. The Potency in test [4] was 33.8 µM (active).
For `CCC1CCCCN1CCCNC(=O)c1ccc(CS(=O)(=O)Cc2ccccc2F)o1` (configuration not stated), the Potency result in test [1], in test [2], in test [3], in test [4], in test [5] and in test [6] was “inactive” each time.
Consider `CC(C)c1c(Cl)c(O)c(-c2ccccc2)c(=O)n1-c1ccc(F)cc1`, for which, in test [1], the Potency is 19 µM (active). Further, the Potency entry in test [2], in test [3], in test [4], in test [5] and in test [6] was “inactive” each time.
For `CCCCN1C(=O)C(O)(c2c[nH]c3ccccc23)c2cc(Br)ccc21` (configuration not stated), the Potency entry in test [1], in test [2], in test [3], in test [4], in test [5] and in test [6] was “inactive” in each case.
Regarding `COc1ccc(C(=O)NCCONC(=O)c2ccc(OC)cc2)cc1`, the Potency result in test [1], in test [2], in test [3], in test [4], in test [5] and in test [6] was “inactive” throughout.
For the molecule `NNc1nc2c(Cl)ccc(Cl)c2s1`, the Potency entry in test [1], in test [2], in test [3], in test [4], in test [5] and in test [6] was “inactive” each time.
Regarding `O=C(CCCc1ccccc1)NCc1cn2ccsc2n1`, the Potency entry in test [1], in test [2], in test [3], in test [4], in test [5] and in test [6] was “inactive” each time.
In the case of `Cc1ccc(S(=O)(=O)Nc2ccccc2N2CCCCC2)cc1`, the Potency entry in test [1], in test [2] and in test [4] was “inactive” throughout. Further, the activation is 1.85% [at 17.1 µM, percent relative to cAMP agonist control] in test [3] and 18.9% [at 30.8 µM] in test [6]. The activity change, negative = inhibition in test [5] is -22.5% [at 30.8 µM].
Consider `CC(C)OC(=O)NC(c1ccccc1)C(Cl)(Cl)Cl` (configuration not stated), for which the Potency entry in test [1], in test [2] and in test [4] was “inactive” throughout. In addition, the activation in test [3] is 4.21% [at 17.1 µM, percent relative to cAMP agonist control]; in test [6], 7.19% [at 30.8 µM]. Further, the activity change, negative = inhibition in test [5] was -2.25% [at 30.8 µM].
With `CC1=NOC(=O)/C1=C\c1ccc(-c2ccc(Cl)cc2Cl)o1`, the Potency in test [1] was 15.8 µM (active). The Potency entry in test [2] and in test [4] was “inactive” throughout. Also, the activation in test [3] is -0.185% [at 17.1 µM, percent relative to cAMP agonist control]; in test [6] it was 15.1% [at 30.8 µM]. In test [5], the activity change, negative = inhibition was -37.2% [at 30.8 µM].
Consider `O=C(NCC1CCCO1)c1ccc(C(=O)NCC2CCCO2)cc1` (configuration not stated), for which the Potency result in test [1], in test [2] and in test [4] was “inactive” in each case. The activation in test [3] was 5.86% [at 17.1 µM, percent relative to cAMP agonist control]; in test [6], -3.36% [at 30.8 µM]. In test [5], the activity change, negative = inhibition is -1.36% [at 30.8 µM].
Regarding `COC(=O)C1=CN(c2ccc(F)cc2)C(N)=C(C#N)C1c1cccc(OC)c1OC` (configuration not stated), the Potency result in test [1], in test [2] and in test [4] was “inactive” in each case. Also, the activation in test [3] is 4.9% [at 17.1 µM, percent relative to cAMP agonist control]; in test [6], 17% [at 30.8 µM]. The activity change, negative = inhibition in test [5] was -6.52% [at 30.8 µM].
With `O=C(N/N=C/c1cn(-c2ccccc2)nc1-c1cccnc1)c1ccccc1`, the Potency result in test [1], in test [2] and in test [4] was “inactive” in each case. Moreover, the activation was 6.58% [at 17.1 µM, percent relative to cAMP agonist control] in test [3] and 18.8% [at 30.8 µM] in test [6]. Moreover, the activity change, negative = inhibition in test [5] was -17.7% [at 30.8 µM].
On to `C#Cc1ccc([C@@H]2C=C(C(=O)NCc3nc4ccccc4[nH]3)O[C@H](OCC)[C@H]2CCCO)cc1`, for which the Potency result in test [1], in test [2] and in test [4] was “inactive” in each case. Also, the activation is 7.11% [at 17.1 µM, percent relative to cAMP agonist control] in test [3] and 30.9% [at 30.8 µM] in test [6]. Besides, the activity change, negative = inhibition in test [5] was -6.31% [at 30.8 µM].
Turning to `COc1ccc(C(=O)Nc2cc(OC)c(Cl)cc2OC)cc1`, the Potency entry in test [1], in test [2] and in test [4] was “inactive” each time. In addition, the activation is 4.3% [at 17.1 µM, percent relative to cAMP agonist control] in test [3] and 10.3% [at 30.8 µM] in test [6]. For the same molecule, the activity change, negative = inhibition in test [5] was -12.1% [at 30.8 µM].
On to `O=C(COC(=O)c1c2c(nc3ccccc13)/C(=C/c1ccco1)CC2)NC1CCCC1`, for which, in test [1], the Potency is 30.1 µM (active). Besides, the Potency result in test [2], in test [3], in test [4], in test [5] and in test [6] was “inactive” each time.
With `CC1CN(C(=O)COC(=O)COc2ccc(C#N)cc2)CC(C)O1` (configuration not stated), the Potency entry in test [1], in test [2] and in test [4] was “inactive” each time. Also, the activation is -1.51% [at 17.1 µM, percent relative to cAMP agonist control] in test [3] and 1.53% [at 30.8 µM] in test [6]. In test [5], the activity change, negative = inhibition was -3.73% [at 30.8 µM].
